Drawing on the supplement of paper PMC6805474, this text covers XTT viability, phenotypic severity score and drug effect for 21 compounds.

In test [1] the test system is Schistosoma mansoni schistosomula (LE). Put plainly: XTT viability relative to DMSO control; higher = more viable (less active). The settings on record: 72 h; 10 µM. The procedure: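 XTT/PMS was then added for a further 24 h (72 h total) and A450 was read. % viability = (sample - heat-killed control)/(DMSO control - heat-killed control) x 100, from duplicate wells in two independent experiments.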
(Tetrazolium assays rely on reduction of a dye to a coloured formazan, in cell work by metabolically active cells.)

In test [2] the test system is Schistosoma mansoni schistosomula (NMRI). The test can be described thus: phenotypic severity score (0-4); higher = more antischistosomal effect, active = 2 or more. The settings on record: 10 µM.
The subject of test [3] is Schistosoma mansoni schistosomula (Liberian). The test can be described thus: drug effect (1 - score/DMSO control score) (fraction); higher = more antischistosomal effect, active = 0.5 or more; extreme values may be limits of the assay. As to conditions: 10 µM. The procedure, abridged: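 A plate was valid only if its 0.1% DMSO wells averaged a score of at least 2. Those wells ran beside duplicate wells in which 50 Liberian-strain Schistosoma mansoni schistosomula each, transformed mechanically from cercariae and pre-incubated at least 12 h, met 10 µM compound in Medium 199 with 5% FCS at 37 °C, 5% CO2. Scoring was visual at 10× at 24, 48 and 72 h, from 3 (normal) to 0 (dead) in quarter-point steps. Drug effect was derived from the mean test-well score against the mean DMSO-well score, with negatives set to zero.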

Each structure is given as a SMILES string.
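Throughout, for phenotypic severity score (0-4): visual microscopic scoring of shape, motility and density changes versus 0.5% DMSO solvent controls, one point per descriptor, degeneracy or death scored 4, mean of duplicate wells.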

With `O=[N+]([O-])c1cn2c(n1)OC[C@@H](OCc1ccc(OC(F)(F)F)cc1)C2`, the XTT viability in test [1] was found to be 158%. The phenotypic severity score in test [2] (24 h), in test [2] (48 h) and in test [2] (72 h) was 0 (inactive) each time. The drug effect was 0.2 (inactive) in test [3] (24 h), 0.167 (inactive) in test [3] (48 h) and 0.312 (inactive) in test [3] (72 h).
For `FC(F)(F)c1ccc(N(c2cccnc2)C2CCN(c3ccc(C(F)(F)F)cn3)CC2)cc1`, in test [1], the XTT viability came to 77.5%. Also, the phenotypic severity score is 0 (inactive) in test [2] (24 h), 0 (inactive) in test [2] (48 h) and 1 (inactive) in test [2] (72 h). Further, the drug effect is 0.2 (inactive) in test [3] (24 h), 0.222 (inactive) in test [3] (48 h) and 0.312 (inactive) in test [3] (72 h).
In the case of `CCCn1nnc(NC(=O)COc2ccc(C3CCCCC3)cc2)n1`, the XTT viability in test [1] worked out at 89.6%. The phenotypic severity score in test [2] (24 h), in test [2] (48 h) and in test [2] (72 h) was 0 (inactive) each time. For the same compound, the results for the drug effect in test [3] (24 h), in test [3] (48 h) and in test [3] (72 h) were 0.136 (inactive), 0.2 (inactive) and 0.182 (inactive), respectively.
With `CCOc1ccc(OCC(=O)Nc2cc(C)cc(C)c2)cc1`, the XTT viability in test [1] is 67%. The phenotypic severity score in test [2] (24 h), in test [2] (48 h) and in test [2] (72 h) was 0 (inactive) throughout. Besides, the drug effect was 0.0909 (inactive) in test [3] (24 h), 0.05 (inactive) in test [3] (48 h) and 0.158 (inactive) in test [3] (72 h).
Take `O=C(Nc1ccc(N2CCNCC2)nc1)c1oc(-c2ccccc2)nc1C(F)(F)F`: the XTT viability in test [1] was 69.7%. Besides, the phenotypic severity score in test [2] (24 h), in test [2] (48 h) and in test [2] (72 h) was 0 (inactive) each time. The drug effect in test [3] (24 h) was 0.0811 (inactive); in test [3] (48 h), 0.389 (inactive); in test [3] (72 h) it was 0.625 (active).
Take `CCCCS(=O)(=O)Nc1ccc2cnn(C)c2c1`: in test [1], the XTT viability was found to be 141%. Further, the phenotypic severity score in test [2] (24 h), in test [2] (48 h) and in test [2] (72 h) was 0 (inactive) each time. In addition, the drug effect was 0.0811 (inactive) in test [3] (24 h), 0.111 (inactive) in test [3] (48 h) and 0.0625 (inactive) in test [3] (72 h).
`Nc1ccc(C(=O)Nc2ccc(-c3nc4ccccc4o3)cc2)cc1`: the XTT viability in test [1] was 64.2%. Also, the phenotypic severity score in test [2] (24 h), in test [2] (48 h) and in test [2] (72 h) was 0 (inactive) in each case. Also, the drug effect in test [3] (24 h) is 0.0909 (inactive); in test [3] (48 h), 0.05 (inactive); in test [3] (72 h) it was 0.211 (inactive).
As for `O=C(c1ccc(NCCO)cc1)C1C[C@H]1c1ccc(Cl)cc1` (some centres not stated), the XTT viability in test [1] was 93.3%. Also, the phenotypic severity score in test [2] (24 h), in test [2] (48 h) and in test [2] (72 h) was 0 (inactive) in each case. Further, the drug effect in test [3] (24 h) is 0.135 (inactive); in test [3] (48 h) it was 0.278 (inactive); in test [3] (72 h) it was 0.625 (active).
`c1ccc(Oc2ccc(-c3cncc(-c4ccc5[nH]ccc5c4)n3)cc2)cc1`: the XTT viability in test [1] turned out to be 3.06%. Besides, the phenotypic severity score in test [2] (24 h) is 0 (inactive); in test [2] (48 h) it was 0 (inactive); in test [2] (72 h) it was 2 (active). For the same compound, the results for the drug effect in test [3] (24 h), in test [3] (48 h) and in test [3] (72 h) were 0.6 (active), 1 (active) and 1 (active), respectively.
On to `COc1ccc(N(CCc2cccc(C)n2)C(C)=O)cc1`, for which the XTT viability in test [1] is 114%. Moreover, the results for the phenotypic severity score in test [2] (24 h), in test [2] (48 h) and in test [2] (72 h) were 1 (inactive), 1 (inactive) and 0 (inactive), respectively. Also, the results for the drug effect in test [3] (24 h), in test [3] (48 h) and in test [3] (72 h) were 0.15 (inactive), 0.135 (inactive) and 0.0909 (inactive), respectively.
For `COc1ccc(-c2nn(C(C)C)c3ncnc(N)c23)cc1OC`, the XTT viability in test [1] is 95.2%. Moreover, the phenotypic severity score in test [2] (24 h), in test [2] (48 h) and in test [2] (72 h) was 0 (inactive) each time. The values for the drug effect in test [3] (24 h), in test [3] (48 h) and in test [3] (72 h) were 0.05 (inactive), 0.0556 (inactive) and 0.0556 (inactive), respectively.
As to `O=C(COc1cccc(F)c1)Nc1nc(-c2ccccn2)cs1`, the XTT viability in test [1] was 68.1%. Also, the phenotypic severity score in test [2] (24 h), in test [2] (48 h) and in test [2] (72 h) was 0 (inactive) each time. The figures for the drug effect in test [3] (24 h), in test [3] (48 h) and in test [3] (72 h) were 0.0909 (inactive), 0.1 (inactive) and 0.127 (inactive), respectively.
As for `O=C(Nc1cccnc1)c1c(O)c2cccc3c2n(c1=O)CC3`, the XTT viability in test [1] turned out to be 118%. Also, the phenotypic severity score in test [2] (24 h), in test [2] (48 h) and in test [2] (72 h) was 0 (inactive) in each case. Also, the results for the drug effect in test [3] (24 h), in test [3] (48 h) and in test [3] (72 h) were 0.182 (inactive), 0.2 (inactive) and 0.0727 (inactive), respectively.
For `CCCNC(=O)N1CCC2(CC1)CC(=O)c1cc(C)ccc1O2`, the XTT viability in test [1] worked out at 102%. Besides, the phenotypic severity score in test [2] (24 h), in test [2] (48 h) and in test [2] (72 h) was 0 (inactive) each time. In addition, the drug effect is 0.1 (inactive) in test [3] (24 h), 0.15 (inactive) in test [3] (48 h) and 0.111 (inactive) in test [3] (72 h).
As to `COc1cc2ncnc(NC3CCN(Cc4ccccc4)CC3)c2cc1OC`, the XTT viability in test [1] stood at 86.5%. Also, the phenotypic severity score in test [2] (24 h), in test [2] (48 h) and in test [2] (72 h) was 0 (inactive) in each case. For the same compound, the drug effect is 0.1 (inactive) in test [3] (24 h), 0.135 (inactive) in test [3] (48 h) and 0.0556 (inactive) in test [3] (72 h).
Regarding `FC(F)(F)c1cccc(-c2nc3c(NCc4ccncc4)nccc3[nH]2)c1`, the XTT viability in test [1] was 90.7%. Further, the phenotypic severity score in test [2] (24 h), in test [2] (48 h) and in test [2] (72 h) was 0 (inactive) in each case. In addition, the results for the drug effect in test [3] (24 h), in test [3] (48 h) and in test [3] (72 h) were 0.15 (inactive), 0.0811 (inactive) and 0.152 (inactive), respectively.
Take `COc1ccc(-c2cnc3ccc(NCc4ccc(S(N)(=O)=O)cc4)nn23)cn1`: the XTT viability in test [1] was determined as 125%. Moreover, the phenotypic severity score in test [2] (24 h), in test [2] (48 h) and in test [2] (72 h) was 0 (inactive) throughout. Also, the drug effect in test [3] (24 h) is 0.15 (inactive); in test [3] (48 h), 0.222 (inactive); in test [3] (72 h), 0.312 (inactive).
Turning to `COc1ccc(Cl)cc1NC(=O)CN(C)C(=O)c1cnn(-c2ccccc2)n1`, the XTT viability in test [1] turned out to be 78.4%. Further, the phenotypic severity score in test [2] (24 h), in test [2] (48 h) and in test [2] (72 h) was 0 (inactive) each time. Besides, the drug effect in test [3] (24 h) is 0.2 (inactive); in test [3] (48 h), 0.351 (inactive); in test [3] (72 h), 0.389 (inactive).
Take `O=C1COCc2ccc(Br)cc2N1Cc1ccc(C(F)(F)F)cc1`: in test [1], the XTT viability came to 99.5%. Moreover, the phenotypic severity score in test [2] (24 h), in test [2] (48 h) and in test [2] (72 h) was 0 (inactive) in each case. In addition, the drug effect in test [3] (24 h) is 0.297 (inactive); in test [3] (48 h), 0.389 (inactive); in test [3] (72 h), 0.438 (inactive).
On to `CC1(COc2ccc(N3CCC(Oc4ccc(OC(F)(F)F)cc4)CC3)cc2)Cn2cc([N+](=O)[O-])nc2O1` (configuration not stated), for which the XTT viability in test [1] worked out at 110%. For the same compound, the phenotypic severity score in test [2] (24 h), in test [2] (48 h) and in test [2] (72 h) was 0 (inactive) in each case. Also, the results for the drug effect in test [3] (24 h), in test [3] (48 h) and in test [3] (72 h) were 0.158 (inactive), 0.111 (inactive) and 0.0625 (inactive), respectively.
`CC(C)(C)c1ccc(N[C@@H]2CCCC[C@H]2NC(=O)c2ccco2)cc1`: the XTT viability in test [1] worked out at 117%. Further, the phenotypic severity score in test [2] (24 h), in test [2] (48 h) and in test [2] (72 h) was 0 (inactive) each time. In addition, the drug effect in test [3] (24 h) was < 0 (inactive); in test [3] (48 h), < 0 (inactive); in test [3] (72 h), 0.111 (inactive).
